These results are taken from PubChem BioAssay AID585 (National Center for Advancing Translational Sciences (NCATS), 2007).

In all, about 71,000 compounds went through this assay and about 1,300 (1.8%) were called active. This is one part of a sample in which actives are shown more often than they occur. A number with no mark means an inactive call. The call rests on the fitted dose curve.
Potency means the concentration at half of the fitted maximal effect.

In the assay the target is Beta-lactamase (Escherichia coli (strain K12)) (UniProt P00811). Put plainly: Promiscuous and Specific Inhibitors of AmpC Beta-Lactamase (assay without detergent). On activity change, negative = inhibition: % of control where 0% means no effect. Conditions: AmpC nitrocefin hydrolysis, absorbance 480 nm, no detergent; series mostly up to 28.7 µM; activity change, negative = inhibition: at the top concentration. Here is the method: NIH Molecular Libraries Screening Centers Network [MLSCN]
Beta-lactamase (Escherichia coli (strain K12)), sequence (P00811 whole entry, looked up): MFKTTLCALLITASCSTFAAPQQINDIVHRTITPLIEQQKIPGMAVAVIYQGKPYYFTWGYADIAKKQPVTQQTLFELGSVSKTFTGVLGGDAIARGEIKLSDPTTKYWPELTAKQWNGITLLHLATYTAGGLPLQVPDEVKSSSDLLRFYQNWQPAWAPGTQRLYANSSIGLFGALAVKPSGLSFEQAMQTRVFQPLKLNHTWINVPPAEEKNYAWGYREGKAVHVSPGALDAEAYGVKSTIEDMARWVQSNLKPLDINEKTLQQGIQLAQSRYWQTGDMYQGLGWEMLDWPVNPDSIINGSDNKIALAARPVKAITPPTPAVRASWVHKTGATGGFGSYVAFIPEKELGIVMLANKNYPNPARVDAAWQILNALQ
NIH Chemical Genomics Center [NCGC]
PI Name: Shoichet, Brian K.
This aggregation profiling approach exploits the sensitivity of aggregate formation to detergent. Inhibition of b-lactamase is measured in the presence and absence of 0.01% Triton X-100. See Pubchem assay "Promiscuous and Specific Inhibitors of AmpC Beta-Lactamase (assay with detergent)" for related screen. Compounds that inhibit only in the absence of detergent are considered likely promiscuous aggregators.
A screen of 1,030 compounds was performed in Brian Shoichet's lab in 96-well format. AmpC activity was measured by following the absorbance at 480 nm. Nitrocefin is a chromogenic substrate: while nitrocefin is yellow (lmax 390 nm), the product of its hydrolysis is red (lmax 486 nm, 17,000 M-1). AmpC beta lactamase was provided by Brian Shoichet and Brian Feng, UCSF.
NCGC Assay Protocol Summary:
20 mM phosphate buffer, pH 7.0
Triton X-100: No Detergent screen: 0.0001%, Detergent screen: 0.01%.
Buffer in columns 3 and 4 as negative control (no enzyme).
5.3 nM AmpC in columns 1, 2, 5-48. Titration of UCSF compound 9 control (from 10 mM, then 1:2) pin-transferred to column 2. Column 1 is neutral (100% activity).
Six uL of reagents were dispensed to 1536-well Greiner black clear bottom plates. Compounds and controls (23 nL) were transferred via Kalypsys PinTool. The plates were incubated for 15 min at room temperature, and then 2 uL of 800 uM solution of nitrocefin was added to start the reaction. The plates were immediately transferred to and read every 20 seconds for 4 min on ViewLux (Perkin-Elmer) High-throughput CCD imager using 480 nm absorbance protocol. During dispense, reagent bottles were kept submerged into 4 deg C water bath.
Keywords: NIH Roadmap, MLSCN, MLI, MLSMR, qHTS, NCGC, AmpC Beta-Lactamase, Aggregation.
On to `CCOC(=O)CNC(=O)CSc1nnc(COc2ccc(Cl)cc2)n1CC`, for which the “activity change, negative = inhibition” value is 52.9% (inactive).

Consider `CCOC(=O)c1cnc2sccn2c1=O`, for which the “activity change, negative = inhibition” value was 3.9% (inactive).

As for `Cc1cccc2c1N(CC(=O)OC(C)C)C(=O)C2=O`, the “activity change, negative = inhibition” value is 1.8% (inactive).

Regarding `CC(=O)OC(C(=O)NCCc1ccccc1)c1cccnc1` (stereo not given), the “activity change, negative = inhibition” value was -1.8% (inactive).

In the case of `Oc1c(Cl)cc(Cl)c(Cl)c1Cc1c(O)c(Cl)cc(Cl)c1Cl`, the Potency is 5.01 µM (active).

Take `CCOC(=O)CSc1nc2c(sc(=S)n2CCc2ccccc2)c(=O)n1Cc1ccco1`: the “activity change, negative = inhibition” value is -13.5% (inactive).

Regarding `O=C(CCCn1c(SCC(=O)c2ccc(F)cc2)nc2ccccc2c1=O)NCc1ccco1`, the “activity change, negative = inhibition” value was -3.1% (inactive).

`COCCNC(=O)CN1C(=O)CSc2ncccc21`: the “activity change, negative = inhibition” value is -21.6% (inactive).

With `CCOC(=O)c1sc(=S)n(-c2cccc(OC)c2)c1N`, the “activity change, negative = inhibition” value is 4.7% (inactive).

Take `Cc1nc2ccc(S(=O)(=O)NCC(=O)O)cc2s1`: the “activity change, negative = inhibition” value is -4.4% (inactive).

For the molecule `CNC(=O)CSc1nnnn1-c1ccc(C)cc1C`, the “activity change, negative = inhibition” value was -5.2% (inactive).

Consider `COC(=O)N1CCC[C@@]2(CCN(C(=O)NC(C)C)C2)C1`, for which the “activity change, negative = inhibition” value was 22.8% (inactive).

Take `O=C(NCc1ccc2c(c1)OCO2)c1cc2c(s1)CS(=O)(=O)C2`: the Potency was 12.6 µM [single pt active] (active).

For the molecule `N#CC(=C1SC=CS1)c1nc(-c2ccccc2)cs1`, the Potency is 15.8 µM [single pt active] (active).

Turning to `CCOC(=O)CSC1=C(C#N)C(c2ccco2)C(C(=O)OCc2ccccc2)=C(C)N1` (stereo not given), the “activity change, negative = inhibition” value is -9.8% (inactive).

For `CC(=O)Nc1cc2ccc(OC(C)=O)cc2oc1=O`, the Potency is 3.98 µM [single pt active] (active).

`COc1cc(C2C(C(=O)Nc3ccccc3OC)=C(C)Nc3ncnn32)ccc1O` (stereo not given): the Potency was 3.98 µM [single pt active] (active).

As for `CCOC(=O)Cc1csc(NC(=O)C(C)(C)C)n1`, the “activity change, negative = inhibition” value was 4.6% (inactive).

Take `O=c1cc(Cn2nnc(-c3ccc(Cl)cc3)n2)nc2sccn12`: the “activity change, negative = inhibition” value was 40% (inactive).

For the molecule `Cn1c(C(=O)NCCc2ccsc2)cc2c(=O)n(C)c3ccccc3c21`, the “activity change, negative = inhibition” value is 56.6% (inactive).

Consider `CCN1CCCC1CNC(=O)Cn1cnc2ccc(S(=O)(=O)N3CCC(C)CC3)cc2c1=O` (stereo not given), for which the “activity change, negative = inhibition” value is 28.6% (inactive).

Consider `O=C(COc1ccc2oc3c(c2c1)CCCC3)Nc1ccccn1`, for which the “activity change, negative = inhibition” value is -0.5% (inactive).

As to `CN1CCN(S(=O)(=O)c2ccc3[nH]cc(C(=O)O)c(=O)c3c2)CC1`, the “activity change, negative = inhibition” value was -10% (inactive).

As to `Oc1ccc(O)c2c(O)cccc12`, the Potency was 0.631 µM (active).

Turning to `Cc1ccc(SCc2cc(=O)[nH]c(N3CCCCC3)n2)cc1`, the “activity change, negative = inhibition” value was 10.2% (inactive).

In the case of `COc1ccc2oc(=O)c(C(=O)N3CCN(c4ccccc4F)CC3)cc2c1`, the “activity change, negative = inhibition” value is 43.1% (inactive).

For the molecule `COc1ccc(C2CC(c3ccccc3)Nc3ncnn32)cc1` (stereo not given), the Potency is 3.98 µM [single pt active] (active).

Take `COc1ccc(-c2nc(CS(=O)CC(=O)NCc3ccccn3)c(C)o2)cc1` (stereo not given): the Potency is 1.26 µM [single pt active] (active).

Consider `O=C(O)CCCC(=O)Nc1ccccc1-n1ccnc1`, for which the “activity change, negative = inhibition” value is -22.6% (inactive).

Turning to `COc1ccc2oc(C)c(NC(C)=O)c2c1`, the “activity change, negative = inhibition” value is -8.6% (inactive).

As for `COc1ccc2[nH]cc(CCNc3nc(-c4cccc(NS(C)(=O)=O)c4)nc4ccccc34)c2c1`, the “activity change, negative = inhibition” value was -19.8% (inactive).

Take `CCOC(=O)c1ccc(NC(=O)CS(=O)(=O)c2cn(CC)c3ccccc23)cc1`: the “activity change, negative = inhibition” value was -12.7% (inactive).

In the case of `O=C(NCc1ccco1)C1CCCN(S(=O)(=O)c2cccc3nonc23)C1` (stereo not given), the “activity change, negative = inhibition” value was 0.9% (inactive).

With `Cc1ccc2nc(NC(=O)C3CCN(S(=O)(=O)c4ccc5c(c4)oc(=O)n5C)CC3)sc2c1`, the Potency was 3.98 µM [single pt active] (active).

Turning to `O=C(Cn1c(=S)nc2ccccn21)N1CCc2ccccc2C1`, the “activity change, negative = inhibition” value is 3.2% (inactive).

Consider `CCOC(=O)Cn1c(N)c(C(=O)OC)sc1=S`, for which the “activity change, negative = inhibition” value is -0.1% (inactive).

Regarding `CC(CNC(=O)c1ccc(Br)o1)NC(=O)c1ccc(Br)o1` (stereo not given), the “activity change, negative = inhibition” value was -4.4% (inactive).

As for `C=C1c2cc(CC)ccc2NC(=O)N1c1ccc(C)cc1`, the Potency is 3.98 µM [single pt active] (active).

Consider `CNC(=O)Nc1cc(C(C)(C)C)no1`, for which the “activity change, negative = inhibition” value was 0.5% (inactive).

Take `CC(=O)Oc1ccc2c(C)c(CC(C)O)c(=O)oc2c1` (stereo not given): the “activity change, negative = inhibition” value is 0.7% (inactive).

In the case of `CC(C)(O)C#Cc1ccc(C(=O)N2CCC(C(N)=O)(N3CCCCC3)CC2)cc1`, the “activity change, negative = inhibition” value was -9.6% (inactive).

On to `CCOC(=O)N1CCN(C(=O)c2cc3c(ccc4ccccc43)oc2=O)CC1`, for which the “activity change, negative = inhibition” value is 42.4% (inactive).

Consider `CCOc1ccc(CCNC(=O)C2CCN(c3ccc(N4CCOCC4)nn3)CC2)cc1OCC`, for which the “activity change, negative = inhibition” value was 73.5% (inactive).

Take `CCOc1ccccc1C1CC(c2ccc(Cl)cc2)Nc2nc(N)nn21` (stereo not given): the “activity change, negative = inhibition” value is 95% (inactive).

With `Cc1nc(-c2ccc(NC(=O)c3cccs3)cc2)cs1`, the “activity change, negative = inhibition” value was -19.2% (inactive).

As to `c1ccc(-c2cn3cccnc3n2)cc1`, the “activity change, negative = inhibition” value was -2.6% (inactive).

Take `Cc1ccc(C2CC(c3cccc(Br)c3)n3nc(N)nc3N2)cc1` (stereo not given): the “activity change, negative = inhibition” value is 55.1% (inactive).

For `CN(c1ccccc1)c1ccc(/C=c2\s/c(=C(/C#N)C(=O)C(C)(C)C)n(Cc3ccco3)c2=O)cc1`, the Potency is 10 µM (active).

With `COc1ccc(CCn2nnnc2C(c2ccccc2)N2CCN(C)CC2)cc1OC` (stereo not given), the “activity change, negative = inhibition” value is 15.3% (inactive).

In the case of `O=S(=O)(Nc1ccccn1)c1ccc(Oc2ccccc2)cc1`, the “activity change, negative = inhibition” value was -15.4% (inactive).

Turning to `COc1ccc(CCN(C)CCN2C(=O)c3ccccc3C2=O)cc1OC`, the “activity change, negative = inhibition” value is 9.6% (inactive).

In the case of `O=C(COC(=O)c1ccc(Oc2ccccc2)cc1)Nc1nnc(-c2ccccc2)o1`, the Potency was 15.8 µM (active).

On to `Cc1nc(C)c(C(=O)Nc2ccc(C)c(F)c2)o1`, for which the “activity change, negative = inhibition” value is -4% (inactive).

For the molecule `O=C(NCCc1ccccn1)c1ccc(COc2ccccc2)o1`, the Potency entry was “inactive”.

As for `NCC[Se][Se]CCN`, the “activity change, negative = inhibition” value is 1.6% [at 5.75 µM] (inactive).
